HT1080-NT tox – qHTS for induction of synthetic lethality in tumor cells producing 2HG: qHTS for the HT-1080-NT fibrosarcoma cell line; HT-1080-NT fibrosarcoma viability, CellTiter-Glo ATP luminescence, 48 h; Potency, µM (highest dose often 46.1 µM), without a hit: at the top dose activity, negative = less viability, most hits filed as cytotoxic; 360,000 tested, 1.6% active; AID 686970, 2013;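 note: NT is the 2HG producing partner of a matched IDH1 knockdown line; 0% = DMSO-treated cells and -100% = media-only wells without cells; nearly all actives have a fitted effect of over 55% in size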
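Viability by CellTiter-Glo luminescence after 48 h compound exposure at 37C of HT-1080-NT cells (750/well, RPMI, 5% FBS). % activity scaled between DMSO wells and medium-only wells, then curve-fitted and categorized by curve class.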
HT1080 IDH1KD tx – qHTS for induction of synthetic lethality in tumor cells producing 2HG: qHTS for the HT-1080-IDH1KD cell line. HT-1080 IDH1 knockdown viability, ATP luminescence, 48 h. AID 686971, 2013. 360,000 tested, 2% active. Potency, µM (doses to about 46.1 µM), without a hit: at the highest dose activity, negative = toxicity, usual class: cytotoxic;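 note: 0% = DMSO wells and -100% = cell-free medium wells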
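CellTiter-Glo luminescence after 48 h compound exposure at 37 degrees C of IDH1-knockdown HT-1080 cells in 5% FBS RPMI. %Activity scaled between DMSO wells and cell-free media wells, with curves fitted and assigned curve classes.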
KB-3-1 cytotox – qHTS assay for MDR1-selective chemotherapeutics: Primary screen using the parental adenocarcinoma cell KB-3-1; Potency, µM (series often up to 46.1 µM), most hits filed as cytotoxic; AID 1347075, 2019; KB-3-1 viability, CellTiter-Glo ATP luminescence, 72 h; 400,000 tested, 1.4% active; note: nearly all actives have a fitted effect of over 60% in size
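Screening of KB-3-1 cells (DMEM, 10% FBS, phenol-red free) ran from lowest to highest compound concentration; after 72 h at 37 °C viability was read luminescently and curves fitted.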
KB-V1 cytotox – qHTS assay for MDR1-selective chemotherapeutics: Primary screen using the drug-selected MDR subline cells KB-V1; KB-V1 MDR cells viability, CellTiter-Glo, 72 h; Potency, µM (series often up to 46.1 µM), most hits filed as cytotoxic; 400,000 tested, 3.4% active; AID 1347076, 2019; note: nearly all actives have a fitted effect of over 60% in size
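KB-V1 cells (P-gp-expressing MDR subline of KB-3-1) in phenol-red-free DMEM with 10% FBS were exposed to library compounds over a concentration series for 72 h at 37 degrees C. Viability read by CellTiter-Glo luminescence; concentration-effect curves fitted after normalization.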
Numbers without * were called inactive; i = inactive; ? = inconclusive; · = no result given. Most compounds without a hit are left out; they make up all but 5.7% or so of the library. Calls come from the whole dose curve; as a rule, active = well fitted curve in the direction sought with a large enough effect; inconclusive = small, poorly fitted or top-dose-only effect, or another doubt; inactive = no such curve, though single readings can be large; an effect the other way counts as inactive or inconclusive. Unless noted, % is set by controls: 0 for no effect and ±100 for the full control effect; potency is the fitted concentration of half-maximal effect.

SMILES	HT1080-NT tox	HT1080 IDH1KD tx	KB-3-1 cytotox	KB-V1 cytotox
Cc1ccc(-n2ncc3c(NCCc4ccccc4)ncnc32)cc1	·	·	i	i
CCNC(=O)c1cc2c(c(-c3cccc(-c4cccc(C(=O)N(C)C)c4)c3)n1)[C@@H](CCO)N(S(=O)C(C)(C)C)C2 (stereo partly specified)	6.6%	5.3%	i	i
N=c1c2c(-c3ccccc3)c(-c3ccccc3)n(Cc3ccco3)c2ncn1Cc1ccco1	16.4µM*	20.6µM*	16.4µM*	?
CC(=O)c1ccc(NC(=O)Cn2cc(S(=O)(=O)Cc3cccc(Cl)c3)c3ccccc32)cc1	·	·	i	i
C/C(=N\NC(=S)Nc1cc(S(=O)(=O)N2CCOCC2)ccc1Cl)c1ccccc1F	-17.4%	?	?	3.66µM*
COc1ccc(-c2nn(-c3ccccc3)cc2/C=N/n2cnnc2)cc1OC	-3.1%	-0.9%	i	i
CSc1ccc(C(=O)c2[nH]c(=O)[nH]c2C)cc1	27.0%	10.7%	i	5.8µM*
O=C(Cc1ccc(Cl)cc1Cl)Nc1cccc(S(=O)(=O)Nc2ccccc2F)c1	-0.5%	-25.5%	?	20.6µM*
CCOC(=O)c1ccccc1NC(=O)C(=O)Nc1ccc2nc3n(c(=O)c2c1)CCCCC3	·	·	i	i
CCC(CNc1cc(OC)cc2cccnc12)NC1CCCCC1 (stereo unspecified)	-7.0%	-2.1%	i	i
COc1ccc(C(CNC(=O)c2cc3c(s2)CCC(C)C3)N2CCOCC2)cc1 (stereo unspecified)	-0.2%	-11.4%	i	i
CCCC(NC(=O)C(C)N1CCN(S(=O)(=O)c2ccccc2)CC1)c1ccccc1 (stereo unspecified)	2.2%	9.1%	i	7.31µM*
CCCCCn1c(=O)[nH]c2cc(C(=O)NCc3ccc(C)cc3)ccc2c1=O	·	·	i	i
O=C1C=C(Nc2ccccc2C(=O)O)c2ccccc2C1=O	?	18.4µM*	i	i
O=C(c1ccco1)N(CC1CCCO1)c1nc(-c2ccccc2)cs1 (stereo unspecified)	?	?	?	23.1µM*
O=C(Nc1ccc(S(=O)(=O)N2CCOCC2)cc1)c1cc([N+](=O)[O-])ccc1Cl	?	?	?	i
CCC(Cc1ccccc1)NC(=O)c1ccc2nc(N3CCC(C)CC3)sc2c1 (stereo unspecified)	·	·	i	i
COc1ccc(OC)c(C2=NOC(C(=O)Nc3cccnc3)C2)c1 (stereo unspecified)	16.0%	25.1%	i	23.1µM*
CC(C)[C@H](NC(=O)c1ccccc1Cl)C(=O)OCc1cc([N+](=O)[O-])cc2c1OCOC2	-3.8%	-0.2%	i	20.6µM*
Cc1cccc2c1Sc1ccc(Cl)cc1CC2N1CCNCC1 (stereo unspecified)	23.1µM*	?	?	?
COc1ccc([N+](=O)[O-])c(S(=O)(=O)c2ccccc2)n1	20.6µM*	13µM*	?	23.1µM*
Cn1c(=O)c2c(nc(Cl)n2Cc2ccc(Cl)c(Cl)c2)n(C)c1=O	-5.1%	-7.8%	?	16.4µM*
Cn1c(=O)c2c(nc(NCCc3ccccc3)n2Cc2cccc(Br)c2)n(C)c1=O	·	·	i	?
CCOc1ccc2nc(NC(=O)c3cnccn3)sc2c1	15.3%	7.7%	i	i
Cc1cc(C)cc(NC(=O)C2CCCN2S(=O)(=O)c2cccc3nsnc23)c1 (stereo unspecified)	·	·	i	?
SMILES	HT1080-NT tox	HT1080 IDH1KD tx	KB-3-1 cytotox	KB-V1 cytotox
CCCCn1c(SCC(=O)NCc2ccco2)nc2c(sc3ccccc32)c1=O	?	7.3%	i	?
COc1ccc(-n2ccnc(NCc3cccs3)c2=O)cc1	·	·	i	i
Cc1ccc(CCNC(=O)C2CCCN(S(=O)(=O)c3ccc4c(c3)oc(=O)n4C)C2)cc1 (stereo unspecified)	·	·	i	i
COc1ccc(CN(C(=O)c2ccco2)c2ccc(C)c(C)c2)cc1	?	20.6µM*	16.4µM*	?
CCCc1nc2ccccc2c(C(=O)OCC(=O)Nc2ccc(S(=O)(=O)N3CCOCC3)cc2)c1CC	?	10µM*	?	3.26µM*
c1ccc2c(N=NN3CCCCC3)ccnc2c1	·	·	?	i
O=C(c1ccccc1)c1ccc(-c2ccc(O)cc2)cc1	18.4µM*	?	?	?
CCCCc1c(-c2ccccc2Br)ncn1CCc1ccccc1OC	?	?	?	14.6µM*
COc1ccc(CNC(=O)c2cc3c(=O)[nH]c4ccccc4c3n2C)c(OC)c1	·	·	i	i
